# Sampled rows, rich in hits. Any-hit rate of the full collection: about 2.9%.
# 14-3-3 Bad PPI: disrupts binding of bovine 14-3-3 zeta to phospho-Bad peptide; 220,000 compounds, 0.71% hits; P63103; AID 781; TR-FRET 14-3-3zeta/Dy647-pBad peptide displacement, 1 h; inhibition, % at 21.7 µM;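 active = inhibition above about 70%, limit read from the data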
# Target sequence (P63103 whole entry, looked up): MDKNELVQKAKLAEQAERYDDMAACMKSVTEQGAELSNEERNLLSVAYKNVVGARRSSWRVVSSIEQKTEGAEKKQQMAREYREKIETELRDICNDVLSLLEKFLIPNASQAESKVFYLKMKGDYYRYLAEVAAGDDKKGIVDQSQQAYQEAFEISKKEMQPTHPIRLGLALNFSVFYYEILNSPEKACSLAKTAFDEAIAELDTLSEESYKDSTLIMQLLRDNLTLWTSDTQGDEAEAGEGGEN
# Mcl1 Bid PPI: disrupts binding of human Mcl-1 to Bid peptide; TR-FRET Mcl-1/Bid-Dy647 peptide binding, 1536-well; inhibition, % at 21.7 µM; 220,000 compounds, 0.97% hits;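 active = compounds that cut the binding signal by more than half at the single screening dose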;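 also: His-tagged Mcl-1 with europium anti-His antibody binding Bid BH3 peptide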
# Target sequence (Q07820 whole entry, looked up): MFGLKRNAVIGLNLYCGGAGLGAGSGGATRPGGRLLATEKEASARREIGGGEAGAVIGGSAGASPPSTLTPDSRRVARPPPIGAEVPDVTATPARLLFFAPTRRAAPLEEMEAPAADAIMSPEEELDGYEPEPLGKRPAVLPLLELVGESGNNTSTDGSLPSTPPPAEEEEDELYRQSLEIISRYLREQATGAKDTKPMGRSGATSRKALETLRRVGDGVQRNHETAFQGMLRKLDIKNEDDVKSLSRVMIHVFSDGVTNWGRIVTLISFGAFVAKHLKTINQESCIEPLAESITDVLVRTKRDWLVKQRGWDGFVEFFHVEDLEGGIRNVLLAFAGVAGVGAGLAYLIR
# Mcl-1 Bim block: human Bim-Mcl-1 interaction inhibition; 190,000 compounds, 0.1% hits; AID 1009; Bead-based flow cytometry, Bim peptide-Mcl-1 binding; inhibition, % at 10 µM; in the data active = inhibition above about 40%
# Pf gametocyte: P. falciparum stage V gametocyte viability inhibition. inhibition, % at 10.9 µM. 150,000 compounds, 0.065% hits. P. falciparum stage V gametocytes, ATP luminescence, 24 h;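 active = inhibition above the mean plus 3 SD of compounds within the control limits, set per campaign, cut at about 38% in these data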
# Mcl1-Noxa inh: Mcl-1/Noxa interaction inhibition | Q07820 | inhibition, % at 21.7 µM | TR-FRET Mcl-1/Noxa peptide binding, 2 h | AID 1022 | 220,000 compounds, 1.5% hits;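 active = compounds that cut the protein-peptide binding signal by more than 50% relative to plate controls in a single-dose test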;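 also: His-tagged Mcl-1 with rhodamine Noxa BH3 peptide and terbium anti-His antibody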
# Hck Nef HTS: blocks Nef-activated human Hck kinase; 220,000 compounds, 0.68% hits; P08631; AID 463187; inhibition, % at 20 µM; Recombinant Hck-YEEI plus Nef, Z-Lyte FRET kinase assay;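 active = Hck-Nef kinase inhibition above about 50%, limit read from the data; inactive = inhibition below that limit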
# Numbers stand for hits; – = inactive; · = no result given; + = active, no number; [ ] = remark or other dose.
SMILES,14-3-3 Bad PPI,Mcl1 Bid PPI,Mcl-1 Bim block,Pf gametocyte,Mcl1-Noxa inh,Hck Nef HTS
Clc1cccc(N/N=C/c2ccc(N3CCOCC3)s2)c1,–,–,–,–,87,–
O=C(CSc1ccc(-c2ccc(Br)cc2)nn1)N1CCOCC1,–,–,–,–,–,–
N/C(=N\OC(=O)C1CC1)c1ccc([N+](=O)[O-])s1,–,–,·,–,–,–
CN(C)CCCN(C(=O)c1ccc2c(c1)CCCC2)c1nc2c(F)cccc2s1,–,–,–,–,56,–
CN(C)c1ccc(NC(=O)Nc2csc3ccccc23)cc1,–,–,·,–,57,–
Cc1ccc(S(=O)(=O)N(c2ccccc2)C2CCS(=O)(=O)C2)cc1 (centres undefined),–,–,–,–,–,–
CCOC(=O)c1nn(-c2ccccc2)c2nc(Nc3ccccc3)cc(=O)n12,–,–,–,·,–,–
CCC(c1nnc(SCC(=O)Nc2ccc(S(N)(=O)=O)cc2)n1Cc1ccccc1)N(C)C (centres undefined),–,–,–,–,–,–
CN(C1CCS(=O)(=O)C1)S(=O)(=O)c1ccccc1 (centres undefined),–,–,–,38,–,–
O=C(O)/C(=C\c1ccc(Cl)c([N+](=O)[O-])c1)c1ccc(S(=O)(=O)N2CCCCC2)s1,–,–,–,·,56,–
N#Cc1ccc(-c2ccccc2)nc1SCC(=O)c1cc2ccccc2oc1=O,–,64.2,–,·,–,–
O=C(Nc1ccc(Cl)cc1)N1CCOCC1,·,·,·,–,·,·
Clc1ccc(/C=C\c2nccc3c2[nH]c2ccccc23)cc1,–,–,–,–,–,–
Cn1c(N=Nc2ccccc2)nc2ccccc21,–,–,–,–,–,–
CCCCN1C(=O)C(=O)N(CC(=O)N2N=C3/C(=C/c4ccco4)CCCC3C2c2ccco2)C1=O (centres undefined),–,–,–,–,–,–
CN(C)c1ccc(CC(=O)c2nc3ccccc3s2)cc1,–,–,–,–,76,–
C=C(C)C(=O)Nc1cccc(C2=NOC3(C2)C[C@@H](C(N)=O)N(C(=O)CC(c2ccccc2)c2ccccc2)C3)c1 (some centres undefined),–,–,·,–,56.2,–
CCN(CC)C(=O)CNC(=S)N(CCCN1CCOCC1)Cc1cccs1,–,–,–,·,–,–
Cc1ccc(-c2cc(C(=O)Nc3ccccn3)c3ccccc3n2)o1,–,–,–,–,82,–
O=C(NCc1ccccc1)c1ccc2c(=O)[nH]c3c(C(=O)NCC4CCCO4)sc(=S)n3c2c1 (centres undefined),–,–,–,–,64,–
Cc1ccc(-n2[nH]c(=O)c3cccnc32)cc1,–,–,–,–,65,–
CN(C)C=Nc1c(Br)cc(Br)c2nonc12,–,–,–,–,60,–
CCOc1c(Cl)cc(CNc2ccc(N3CCCC3)cc2)cc1OC,–,–,–,–,88.4,–
O=C(COC(=O)c1cncc(Br)c1)NCc1ccco1,–,–,–,·,56.4,–
Cc1ccc(NC(=O)CN2CCc3ccccc3C2)cc1F,–,98,·,–,–,–
SMILES,14-3-3 Bad PPI,Mcl1 Bid PPI,Mcl-1 Bim block,Pf gametocyte,Mcl1-Noxa inh,Hck Nef HTS
Cc1cc(C(=O)O/N=C(\N)c2ccncc2)ccc1[N+](=O)[O-],–,–,·,–,–,–
N/C(=N\OC(=O)COc1ccc2ccccc2c1)c1ccncc1,–,–,–,·,–,–
COc1ccc(N2C3=C(C(=O)CC(C)(C)C3)C(c3cnn(C)c3)C3=C2CC(C)(C)CC3=O)cc1,–,–,·,–,–,55
N=c1c(C(=O)NCc2ccccc2)cc2c(=O)n3ccccc3nc2n1CCCN1CCOCC1,·,·,·,–,·,·
O=C(c1sc2cc([N+](=O)[O-])ccc2c1Cl)N1CCOCC1,–,–,–,–,–,–
CCc1nc(NC(C)C)c2oc3ccccc3c2n1,75.6,–,–,·,–,–
CCOCCCNc1nc2nc3ccc(C)cn3c(=O)c2cc1C(=O)NCC1CCCO1 (centres undefined),–,–,–,–,–,199
C=CCn1c(O)c(C2=c3ccccc3=NC2=O)s/c1=N/c1nccs1,–,56,–,·,–,–
C[C@@H]1CC=C[C@H]2[C@H]1C(=O)N(Cc1ccccc1)[C@H]2c1ccc(/C=C/c2ccccc2)cc1F,–,–,·,·,–,–
CCN(CC)c1ccc2c(C)c(Cl)c(=O)oc2c1,–,–,–,–,–,+
COC(=O)c1[nH]c2ccccc2c1NC(=O)c1ccccc1[N+](=O)[O-],–,–,93,–,–,–
COCc1[nH][nH]c(=O)c1C=Nc1ccc(C(F)(F)F)cc1,–,–,–,–,–,–
O=C(CCN1CCc2ccccc2C1)Nc1cccc(F)c1,–,77,–,–,–,–
CC(=O)n1cc(C(C[N+](=O)[O-])SCCN)c2ccccc21 (centres undefined),–,53,–,·,53,–
N#Cc1c(C#N)c(O)c2ccccc2c1O,–,–,·,·,–,–
CCCN(C(=O)COc1ccc(Cl)cc1Cl)c1c(N)n(Cc2ccccc2)c(=O)[nH]c1=O,–,–,–,–,–,–
CC(NCc1ccc2c(c1)OCO2)C(=O)NC1CCCc2ccccc21 (centres undefined),–,69.3,–,·,–,–
CCN(CC)c1nc2c3c(nc4c(c3c1C#N)CC(=O)N4c1ccc(Cl)cc1)NC(C)=N2,–,–,–,–,82,–
COc1ccc(NC(=O)C2=C(C)NC(=O)NC2c2cccc(OC)c2OC)c(OC)c1 (centres undefined),–,–,43.0,–,–,–
O=c1ccn(Cc2ccccc2)c(=O)n1Cc1ccccc1,–,–,–,–,–,–
O=c1c(Cl)c2oc3ccccc3nc-2c2ccccc12,–,–,–,·,62,–
O=C(c1ccco1)N1CCN(CC(=O)N2c3ccccc3CCc3ccccc32)CC1,–,56.5,–,–,–,–
COc1cc2c(cc1OC)CN(CC(=O)Nc1ccc(C#N)cc1)CC2,–,98,–,–,–,–
Cc1ccc(NS(=O)(=O)c2cccc(C(=O)OCC(=O)NCc3ccco3)c2)cc1,–,–,–,·,–,–
Cc1ccc(NC(=S)NNC(=S)Nc2ccc(C)cc2C)cc1,–,–,–,·,–,–
SMILES,14-3-3 Bad PPI,Mcl1 Bid PPI,Mcl-1 Bim block,Pf gametocyte,Mcl1-Noxa inh,Hck Nef HTS
COc1ccc(Nc2ccc(S(=O)(=O)N3CCCCC3)cc2[N+](=O)[O-])cc1Cl,–,–,–,–,–,–
CCCC1COC(Cn2cncn2)(c2ccc(C)cc2)O1 (centres undefined),88.0,–,–,·,–,–
Cc1cccc(C(=O)Nc2nc(C)c(C(=O)Nc3ccc4c(c3)CCC4)s2)c1,–,–,–,–,–,–
O=C(c1ccccc1)N1CCN(CC2CC=CCC2)CC1 (centres undefined),–,–,–,–,–,–
CCOc1ccc2[nH]c(=O)c(CN(CCO)C(=O)c3ccccc3F)cc2c1,–,–,–,·,–,–
COc1ccc(Oc2coc3cc(OC(=O)N4CCOCC4)ccc3c2=O)cc1,–,–,–,·,–,–
COc1cc(CN2CCN(C(=O)CC(C)C)CC2)cc(OC)c1O,–,50.9,–,·,–,–

# High-throughput results as filed in PubChem.
